Test results: PubChem BioAssay (Tox21)
Calls of active or inactive are those of the source. The call rests on the fitted dose curve; in most records, active means well fitted curve in the direction sought with a large enough effect in the repeat runs; inconclusive means weak or mixed curves; inactive means flat fitted curve, though single readings scatter.

Experiment: qHTS assay to test for compound auto fluorescence at 460 nm (blue) in HEK293 cells (AID 720678)
Conditions: blue autofluorescence 405/460 nm; series mostly up to 91.3 µM; fluorescence, % of triamterene: at the top concentration
Description: National Center for Advancing Translational Sciences [NCATS]
NIH Chemical Genomics Center [NCGC]
U.S. Environmental Protection Agency [EPA]
National Institutes of Environmental Health Sciences [NIEHS]
National Toxicology Program [NTP]
U.S. Food and Drug Administration [FDA]
Compound auto fluorescence often interferes with screening of the compound library against various biological targets and signaling pathways. Some of these compounds may have fluorophoric properties. Such properties may interfere with the assay outputs resulting in false positives and/or negatives. To decrease such complications and ensure the compound activities are relevant in terms of biological response, the Tox21 10K compound library was screened for auto fluorescence.
From the fluorophores used as reporter signals in our screening assays, the auto fluorescence equivalencies of compounds against three fluorophores have been evaluated: Triamterene, Fluorescein and Rose Bengal sodium for blue, green and red fluorescence, respectively. The fluorescence intensities were measured using Excitation/Emission wavelengths at 405/460nm, 485/535nm and 540/590nm for blue, green and red labels, respectively. This assay includes the blue fluorescence data.
Tox21 Assay Protocol Summary:
2,000 HEK293 cells in 5 uL of culture medium containing 10% dialyzed FBS per well were dispensed into black wall/clear bottom 1536-well plates using a Multidrop Combi Dispenser (Thermo Scientific). The assay plates were incubated for 4-5 hr at 37C to allow cell attachment to the well bottom, followed by the transfer of 23 nL compound or DMSO vehicle by a pintool work station (Kalypsys, San Diego, CA). After the assay plates were incubated overnight at 37C and 5% CO2, fluorescence intensities in the assay plates were measured by an Envision (PerkinElmer, Shelton, CT) plate reader using three labels for measuring blue, green and red fluorescence at […] 460, 535 and 590nm respectively.
On the % scale 0 is the no-effect control and ±100 the full control effect.

Structure (SMILES) | fluorescence, % of triamterene | Potency
Nc1ncnc2c1ncn2[C@@H]1O[C@H](COP(=O)(O)O)[C@@H](O)[C@H]1O | -0.0687% [at 46 µM] (inactive) | 
CCCCOc1ccc(C(=O)CCN2CCCCC2)cc1 | 0.101% [at 18.6 µM] (inactive) | 
NC1(c2ccc(-c3nc4ccn5c(=O)[nH]nc5c4cc3-c3ccccc3)cc2)CCC1 | 2.45% [at 46 µM] (inactive) | 
C(=C/c1ccccc1)/c1ccccc1 | -0.0143% [at 95.7 µM] (inactive) | 
CCCCCCCCCCCCCOP(=O)(O)O | 0.0985% (inactive) | 
Cc1nc(Nc2ncc(C(=O)Nc3c(C)cccc3Cl)s2)cc(N2CCN(CCO)CC2)n1 | 0.964% [at 46 µM] (inactive) | 
CCCCN(CCCC)CCC(O)c1cc2c(Cl)cc(Cl)cc2c2cc(C(F)(F)F)ccc12 (stereo not given) | -0.234% [at 18.6 µM] (inactive) | 
CN(Cc1cc(Br)cc(Br)c1N)C1CCCCC1 | 0.275% [at 46 µM] (inactive) | 
CNC(=S)NN | 0.17% (inactive) | 
COCC(=O)O[C@]1(CCN(C)CCCc2nc3ccccc3[nH]2)CCc2cc(F)ccc2[C@@H]1C(C)C | -0.161% [at 46 µM] (inactive) | 
CCCC(CC)CCCCCCCN (stereo not given) | -0.18% [at 95.7 µM] (inactive) | 
O=C1OC(=O)c2cccc3cccc1c23 | 0.0463% (inactive) | 
CCCCCCCC/C=C\CCCCCCCC(=O)N(C)CC(=O)O | 0.0013% (inactive) | 
CC(=O)Nc1ccc(O)cc1 |  | inactive
O[C@@H](c1cc(C(F)(F)F)nc2c(C(F)(F)F)cccc12)[C@H]1CCCCN1 | -0.178% [at 46 µM] (inactive) | 
CC=O | -0.0616% [at 95.7 µM] (inactive) | 
CSc1ccc2c(c1)N(CCC1CCCCN1C)c1ccccc1S2 (stereo not given) |  | inactive
CO[C@H]1C=CO[C@@]2(C)Oc3c(C)c(O)c4c(O)c(cc(O)c4c3C2=O)NC(=O)/C(C)=C\C=C/[C@H](C)[C@H](O)[C@@H](C)[C@@H](O)[C@@H](C)[C@H](OC(C)=O)[C@@H]1C |  | inactive
S=P(N1CC1)(N1CC1)N1CC1 |  | inactive
C[C@]12CC[C@H]3C(=CCc4cc(O)ccc43)[C@@H]1CCC2=O | 0.216% (inactive) | 

Structure (SMILES) | fluorescence, % of triamterene | Potency
C[C@@H]1CC[C@H]2C(C)(C)[C@H]3C[C@@]12CC[C@@]3(C)O | -0.0389% (inactive) | 
CCN=c1cc2oc3cc(NCC)c(C)cc3c(-c3ccccc3C(=O)OCC)c-2cc1C |  | inactive
CCN(CC)CCCN(c1ccccc1)C1Cc2ccccc2C1 | -0.0299% [at 46 µM] (inactive) | 
Cn1cnc2ncnc(N)c21 | -0.0024% [at 46 µM] (inactive) | 
CCOC(=O)[C@@](C)(N)Cc1ccc(O)c(O)c1 | 0.197% [at 18.6 µM] (inactive) | 
Clc1ccccc1CN1CCc2sccc2C1 | -0.251% [at 46 µM] (inactive) | 
Brc1ccccc1-c1ccccc1 | -0.325% (inactive) | 
CCC(C)(C)c1cc(O)c(C(C)(C)CC)cc1O | -0.031% (inactive) | 
CNC(=O)c1cc(Oc2ccc(NC(=O)Nc3ccc(Cl)c(C(F)(F)F)c3)cc2)ccn1 | -0.16% [at 46 µM] (inactive) | 
Cc1cccc(C)c1NC(=O)CN1CCN(CCCC(c2ccc(F)cc2)c2ccc(F)cc2)CC1 | 0.0374% [at 18.6 µM] (inactive) | 
CCN1CCN(c2cc(-c3ccc(F)cc3)c3c(n2)CCCCCC3)CC1 | -0.0442% [at 46 µM] (inactive) | 
N[C@@H](CSSC[C@H](N)C(=O)O)C(=O)O | -0.134% [at 46 µM] (inactive) | 
CCCCCCCCCCOCC(O)CN (stereo not given) | 0.0947% [at 46 µM] (inactive) | 
Nc1cc(Cl)c([N+](=O)[O-])cc1O | -0.516% (inactive) | 
c1ccc(Nc2cccc3ccccc23)cc1 |  | inactive
CCCCCCCCCCCCCCCC | -0.33% (inactive) | 
C1CC(COCC2CO2)CCC1COCC1CO1 (stereo not given) | -0.151% (inactive) | 
Cc1cccc(Br)c1 | -0.0061% (inactive) | 
O=S(=O)(O)CCCN1CCOCC1 | -0.144% (inactive) | 
Cc1occc1SSc1ccoc1C | 0.0493% (inactive) | 
